In the library only some 17% were active in any assay of this set; here they are far more common.
HT1080 IDH1KD tx – qHTS for induction of synthetic lethality in tumor cells producing 2HG: qHTS for the HT-1080-IDH1KD cell line; AID 686971, 2013; HT-1080 IDH1 knockdown viability, ATP luminescence, 48 h; 360,000 compounds, 2% hits; Potency, µM (series often up to 46.1 µM), without a hit: at the top dose activity, negative = toxicity, most hits filed as cytotoxic;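 also: 0% = DMSO wells and -100% = cell-free medium wells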
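Using the IDH1-knockdown HT-1080 line run in the same batch and compound series as the NT line, viability after 48 h at 37 °C was determined by CellTiter-Glo luminescence and expressed as % activity.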
TGFb inhibitor – qHTS for Inhibitors of TGF-b | HepG2 CAGA-GFP TGF-b/SMAD3 reporter, GFP fluorescence, 18 h; TGF-beta stimulated, 500 pg/mL final | Potency, µM (highest dose often 46.1 µM), inactives show at the top dose activity, negative = inhibition, most hits filed as inhibitors | 410,000 compounds, 1.2% hits; also: % is scaled to controls: 0 for no effect and ±100 for the full control effect; nearly all actives have a fitted effect of over 65% in size
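HEPG2 CAGA-GFP cells (1000/well, DMEM with 1% FBS) were pre-incubated 2 h at 37 degrees C, given compound by pin tool, then stimulated with TGF-beta at 500 pg/mL final for 18 h before per-cell GFP fluorescence imaging.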
TDP1 cell CPT – qHTS for Inhibitors of human tyrosyl-DNA phosphodiesterase 1 (TDP1): qHTS in cells in presence of CPT; Potency, µM (highest dose often 46.2 µM), without a hit: at the highest dose activity change, negative = growth inhibition, hits mostly inhibitors; chicken DT40 Tdp1-/-;hTDP1 cells + 20 nM CPT, ATP luminescence, 48 h; 420,000 compounds, 12% hits; also: % is scaled to controls: 0 for no effect and ±100 for the full control effect; nearly all actives have a fitted effect of over 55% in size
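Cell growth measured by CellTiter-Glo luminescence after a minimum 48 h, 37 C compound exposure with 20 nM CPT in Tdp1-knockout DT40 cells stably expressing hTDP1, seeded 400/well; qHTS titration format.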
HepG2 tox – qHTS for Inhibitors of TGF-b: Cytotox Counterscreen; HepG2 CAGA-GFP viability, ATP luminescence, 18 h; Potency, µM (doses to about 46.1 µM), inactives show at the top dose activity change, negative = cytotoxicity, most hits filed as cytotoxic; 410,000 compounds, 0.76% hits
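CellTiter-Glo luminescence gave cytotoxicity after 18 hours at 37 degrees C. The cells were HepG2 CAGA-GFP in 1% FBS DMEM, stimulated with 500 pg/mL TGF-beta after compound addition. %Activity was normalised to no-cell wells (complete cell-killing) and DMSO (no toxicity), and curves were fitted and classified.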
HT1080NT lethal – qHTS for induction of synthetic lethality in tumor cells producing 2HG: qHTS for the HT-1080-NT fibrosarcoma cell line. 360,000 compounds, 1.6% hits. Potency, µM (titrated, usually from 46.1 µM), for the others: at the highest dose activity, negative = less viability, usual class: cytotoxic. HT-1080-NT fibrosarcoma viability, CellTiter-Glo ATP luminescence, 48 h;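 also: NT is the 2HG producing partner of a matched IDH1 knockdown line; 0% = DMSO-treated cells and -100% = media-only wells without cells; nearly all actives have a fitted effect of over 55% in size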
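Compounds were tested in concentration-response format on HT-1080-NT cells for 48 hours at 37 degrees C. Cell viability came from CellTiter-Glo luminescence; curves were classified by r2, response magnitude and activity.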
DT40 TDP1 no CPT – qHTS for Inhibitors of human tyrosyl-DNA phosphodiesterase 1 (TDP1): qHTS in cells in absence of CPT; DT40 Tdp1-/- hTDP1 cells, no CPT, ATP luminescence, 48 h; Potency, µM (top dose mostly 46.2 µM), for the others: at the top dose activity change, negative = growth inhibition, hits mostly inhibitors; 420,000 compounds, 15% hits; also: % is scaled to controls: 0 for no effect and ±100 for the full control effect; nearly all actives have a fitted effect of over 55% in size
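Growth kinetics read by CellTiter-Glo luminescence after ≥48 hr at 37 °C. Cells: DT40 Tdp1-/- stably carrying human TDP1, 400 per well, compound exposure in the absence of CPT (DMSO vehicle).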
Numbers without * were called inactive; ? = inconclusive; . = not tested or not shown; [ ] = another dose, or the depositor's remark. Calls follow the shape of the dose curve; as a rule, active = well fitted curve in the direction sought with a large enough effect; inconclusive = small, poorly fitted or top-dose-only effect, or another doubt; inactive = no such curve, though single readings can be large; an effect the other way counts as inactive or inconclusive. Potency is read from the fitted curve at half-maximal effect.

SMILES | HT1080 IDH1KD tx | TGFb inhibitor | TDP1 cell CPT | HepG2 tox | HT1080NT lethal | DT40 TDP1 no CPT
Cc1cc(/C=N/NC(=O)c2cccc([N+](=O)[O-])c2)c(C)n1-c1ccccc1 | -16.9% | -12.6% | ? | -9.7% | -7.6% | ?
O=C(CSc1nc2c([nH]c3ccccc32)c(=O)n1-c1ccccc1)Nc1cccc(C(F)(F)F)c1 | . | -22.6% | 14.6µM* | -27.5% | . | 23.1µM*
COc1ccc(NC(=O)CN(c2ccc(C)cc2)S(=O)(=O)c2c(C)nn(C)c2C)cc1 | -1.9% | 8.9% | -16.8% | 4.1% | 11.6% | 0.4%
CCCn1nc(C(=O)Oc2ccc3c(C)cc(=O)oc3c2)c2ccccc2c1=O | 22.0% | ? | ? | 3.0% | 7.0% | ?
CCn1c(=O)c(CCC(=O)N2CCOCC2)c(C)c2c(C)nn(-c3ccccc3)c21 | -19.1% | ? | ? | -15.9% | -24.3% | 20.6µM*
COCc1nc2oc3ccccc3c(=O)c2cc1C(=O)OC | 19.0% | 4.5% | -2.2% | 6.8% | 7.4% | -1.3%
COc1ccc([C@H]2/C=C\CN(S(C)(=O)=O)[C@@H](C)C(=O)N2Cc2ccc(F)cc2)cc1 | -9.6% | ? | -29.3% | -38.7% | -4.4% | -11.4%
O=C(COc1cccc2c1CCNC2=O)Nc1cccc(C(F)(F)F)c1 | -22.4% | 0.6% | 8.2µM* | -30.2% | -1.3% | 16.4µM*
C[C@]12C(=O)N(c3ccc(C(F)(F)F)cc3)C(=O)N1[C@@H]1c3ccccc3OC[C@@H]1[C@H]2c1ccccc1 | 0.0% | ? | 23.1µM* | -4.4% | 0.0% | ?
NC(=O)CSc1n[nH]c(=O)n1CCc1ccccc1 | 13.8% | 9.0% | 9.1% | 3.3% | 21.4% | 0.7%
CCc1cccc(NC(=O)CN2CCCN(Cc3cccc(C)c3)S2(=O)=O)c1 | . | ? | ? | -37.2% | . | 29.1µM*
Cc1ccc(CNC(=O)CSc2ccsc2[N+](=O)[O-])cc1 | -23.5% | -4.1% | ? | -7.1% | -9.4% | 10.3µM*
CC(NC(=O)Cc1ccccc1)c1ccccc1 (centres undefined) | -0.4% | -9.2% | 3.4% | -11.8% | 4.7% | 1.4%
CSc1ccccc1NC(=O)CN1CCN(c2ccccn2)CC1 | -11.3% | -16.2% | 23.1µM* | -15.1% | 0.1% | ?
O=C(NCCN1Cc2ccccc2OC(c2ccccc2F)C1)c1ccco1 (centres undefined) | . | . | 12.8%[9.04 µM] | . | . | ?
CCCOc1ccc(/C=C/c2c([N+](=O)[O-])c(=O)n(C)c(=O)n2C)cc1 | -9.9% | -3.4% | -22.4% | -12.7% | 0.8% | -17.5%
Cc1ccc(-c2nc3ccc(Br)cn3c2Cc2ccccc2)cc1 | ? | -22.3% | 14.6µM* | 0.1% | -29.0% | ?
CN(C)c1ccc(C(=C2C=CC(=[N+](C)C)C=C2)c2ccc(N(C)C)cc2)cc1 | . | ? | 0.231µM* | -92.7% | . | 0.517µM*
CSc1nc(Cl)c(Cc2ccc(OC(C)C)cc2)c(N(C)C)n1 | -3.1% | -16.3% | ? | -31.7% | 0.0% | 16.4µM*
CCN1C(=O)C2C(c3ccccc3F)NC(Cc3ccc(O)cc3)(C(=O)OC)C2C1=O (centres undefined) | -5.3% | -3.3% | ? | -2.8% | 0.7% | ?
CCC1CCCCN1C(=O)c1cc(COc2ccc(-n3cncn3)cc2)on1 (centres undefined) | -2.7% | 4.9% | 18.4µM* | 0.0% | ? | 16.4µM*
CC1CCCN(CCCCOc2cccc(Br)c2)C1 (centres undefined) | -3.2% | -23.6% | 3.7% | -31.8% | -2.8% | ?
Cc1ccc(C2CC(=O)C=C(NCc3ccccc3)C2)cc1 (centres undefined) | 20.6µM* | 5.8% | 5.17µM* | 0.1% | ? | 4.61µM*
CCCn1c(=O)n(C)c(=O)c2c(SCc3cc(C(C)=O)ccc3OCC)nc(C3CC3)nc21 | 2.3% | 3.9% | 20.6µM* | -10.3% | -6.0% | 25.9µM*
O=C(Nc1ccc(N2CCN(C(=O)c3ccccc3)CC2)cc1)c1cc2ccccc2o1 | ? | 3.2% | 6.51µM* | 3.7% | -21.2% | 5.17µM*
SMILES | HT1080 IDH1KD tx | TGFb inhibitor | TDP1 cell CPT | HepG2 tox | HT1080NT lethal | DT40 TDP1 no CPT
CCN(CC(=O)Nc1ccccc1C(F)(F)F)C(=O)CCc1nc2sc3c(c2c(=O)[nH]1)CCCC3 | -5.5% | 0.7% | ? | -1.0% | -5.1% | 16.4µM*
COc1ccc(-c2ccc(C(=O)Nc3ccc(C(C)C)cc3)c3occc23)c(C)c1 | -19.8% | 18.5% | ? | -3.2% | -1.3% | 16.4µM*
CC1(c2nnnn2-c2ccc3c(c2)OCCO3)CCC(=O)N1CCCn1ccnc1 (centres undefined) | 19.1% | . | -0.6% | . | 26.8% | -26.0%
CC(=O)c1ccc(F)c(-c2cc(C)cc3c2OC(CNC(=O)c2csc(C)n2)C3)c1 (centres undefined) | . | . | 7.5%[9.04 µM] | . | . | 20.6µM*
COc1ccc(C(=O)CCNc2cccc(Cl)c2)cc1 | 0.3% | -4.6% | ? | -1.1% | 20.5% | ?
COc1cccc(OC2(C)CCN(Cc3cccn3-c3nccs3)C2)c1 (centres undefined) | -18.3% | ? | 23.1µM* | -45.1% | -28.8% | 20.6µM*
O=c1cc(-c2ccc(O)cc2)oc2c(O)c(O)c(O)c(O)c12 | -2.8% | 13.4% | 23.1µM* | 0.8% | 2.5% | ?
CCOc1cc(/C=C2\COc3ccccc3C2=O)ccc1OCC(=O)N(C)C | 23.1µM* | ? | ? | -80.5% | 25.9µM* | 10.3µM*
COc1ccc(CNC(=O)C2(C)Cc3c(-c4cccc(C(N)=O)c4)ccnc3O2)cc1OC (centres undefined) | -12.9% | -10.7% | -4.2% | -9.1% | -10.1% | ?
CC(C)NC(=O)c1ccc(CSCc2ccccc2Cl)o1 | -4.7% | -16.2% | ? | -5.0% | -4.3% | ?
CCN1C(=O)[C@H]2[C@@H](c3ccc(-c4cc(C(C)=O)cs4)cc3)N3CCC[C@@]3(C(=O)OC)[C@H]2C1=O | 11.5% | 7.3% | ? | 2.5% | 15.7% | 23.1µM*
O=C(COC(=O)[C@@H]1CC(O)CN1S(=O)(=O)c1ccc2c(c1)OCCO2)Nc1cc(F)ccc1F (some centres undefined) | 4.4% | -5.9% | -9.2% | 17.3% | 1.0% | 9.6%
CCC1CN(Cc2c(C)nc3sccn23)Cc2cc(OC)ccc2O1 (centres undefined) | . | . | -2.9%[9.04 µM] | . | . | -5.9%

High-throughput results as filed in PubChem.
